In PubChem BioAssay AID1851 (National Center for Advancing Translational Sciences (NCATS), 2009):
In all, about 16,000 compounds went through this assay and about 4,000 (25%) were called active. Another 26% or so got no clear call; they are omitted. Calls follow the shape of the dose curve; as a rule, active = well fitted curve in the direction sought with a large enough effect; inconclusive = small, poorly fitted or top-dose-only effect, or effect the other way; inactive = no such curve, though single readings can be large or run the other way. Not all results are given here.

The compounds below were run against Cytochrome P450 2C9 (Homo sapiens) (UniProt P11712) (assay: Cytochrome panel assay with activity outcomes). Settings: recombinant CYP, pro-luciferin dealkylation, luminescence, p450-cyp2c9; series mostly up to 57.1 µM.
Cytochrome P450 2C9 (Homo sapiens), sequence (P11712 whole entry, looked up): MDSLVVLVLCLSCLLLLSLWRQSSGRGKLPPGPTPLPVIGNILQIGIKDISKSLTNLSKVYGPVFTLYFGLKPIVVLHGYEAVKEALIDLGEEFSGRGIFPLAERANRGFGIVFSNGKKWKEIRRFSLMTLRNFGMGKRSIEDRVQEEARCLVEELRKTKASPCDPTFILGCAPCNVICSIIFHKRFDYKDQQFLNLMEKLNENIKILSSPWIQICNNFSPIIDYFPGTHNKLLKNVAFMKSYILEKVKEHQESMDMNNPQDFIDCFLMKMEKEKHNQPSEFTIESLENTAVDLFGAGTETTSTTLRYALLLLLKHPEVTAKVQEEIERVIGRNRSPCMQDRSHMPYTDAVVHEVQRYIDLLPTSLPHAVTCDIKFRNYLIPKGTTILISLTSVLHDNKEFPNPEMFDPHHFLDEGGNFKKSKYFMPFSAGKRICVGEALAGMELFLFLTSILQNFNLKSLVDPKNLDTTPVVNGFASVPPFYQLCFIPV
% is scaled to controls: 0 for no effect and ±100 for the full control effect.

AC50, active:
C=CCn1c(SC(C)C(=O)NCc2ccc3c(c2)OCO3)nc2scc(-c3ccccc3)c2c1=O (stereo not given) 2.51 µM
CN1c2ccccc2C(O)=C(C(=O)Nc2ccccc2)S1(=O)=O 2.82 µM
CC(/C=N/NC(=O)Cc1cccs1)=C\c1ccco1 7.94 µM
COc1ccc(-c2ccc3c(n2)CCCN3C[C@H](O)CN2CCCc3nc(C)c(C)cc32)cc1 3.98 µM
COn1c(SCc2cccc(Cl)c2)nc2ccccc2c1=O 1.78 µM
CCCCCSc1nncc(=O)[nH]1 4.47 µM
OCc1ccc(-c2nn(Cc3ccccc3)c3ccccc23)o1 31.6 µM
CC1CCc2c(C(=O)Nc3nccs3)csc2C1 (stereo not given) 3.16 µM
O=c1sc2ccccc2n1CCCOc1ccccc1 12.6 µM
COc1cc2c(cc1C(F)(F)F)N(C(=O)Nc1cc(F)cc(-c3cccnc3)c1)CC2 0.794 µM
COc1ccc(-c2nc3cnc(Oc4cccc(Cl)c4)nc3n(C[C@H]3CCCO3)c2=O)cc1 5.01 µM
CCN(CC)CC#CCC(C)(c1ccccc1)c1ccccc1 15.8 µM
CCOc1ccc(OCC)c(-c2c(=O)n(OCc3ccccc3C(=O)OC)c3ccccc3[n+]2[O-])c1 14.1 µM
Cc1c(Cl)c([N+](=O)[O-])nn1Cc1ccc(C(=O)N/N=C\c2cc(Cl)ccc2O)o1 3.98 µM
Cc1ccc(-n2nnnc2C(=Cc2ccc(N(C)C)cc2)c2nnnn2-c2ccc(C)cc2)cc1 3.55 µM
Fc1ccc(C2CC(c3ccco3)=NN2c2ccccc2)cc1 (stereo not given) 1.41 µM
CCOC(=O)c1oc2ccccc2c1NC(=O)c1cc(OC)cc(OC)c1 14.1 µM
COC(=O)[C@@]1(Cc2ccc(F)cc2)[C@H]2c3cc(C(=O)N(C)C)n(Cc4ccc(Cl)c(C(F)(F)F)c4)c3C[C@H]2CN1C(=O)c1ccccc1 3.98 µM
CCO[C@H]1O[C@@H]([C@H](COCc2ccccc2)OCc2ccccc2)[C@@H](OCc2ccccc2)[C@H]1O 10 µM
O=C(Nc1ccccc1-c1nc2ccccc2[nH]1)c1ccc(S(=O)(=O)N2CCCCC2)cc1 2 µM
O=C1CCCC=C1[C@H](CCc1ccccc1)OC(=O)c1ccc(Br)cc1 3.16 µM
N#CC(c1ccc(Cl)cc1)(c1ncc(C(F)(F)F)cc1Cl)N1CCOCC1 (stereo not given) 10 µM
CC(=O)Nc1cccc(C(=O)OC(C(=O)c2ccc(C)c(C)c2)c2ccccc2)c1 (stereo not given) 3.98 µM
CCOC(=O)c1c(C)nc2c(c1-c1ccc(OC)cc1)C(=O)CC(C)(C)C2 15.8 µM
Cc1c(C(=O)Nc2cccc(C(F)(F)F)c2)oc2ccc(S(=O)(=O)N3CCOCC3)cc12 1.41 µM
CC(C)Cn1c(N)c(C(=O)CSc2ccc3c(c2)OCCO3)c(=O)n(C)c1=O 3.55 µM
COc1ccc(N=C2S/C(=C\c3ccc(C)s3)C(=O)N2CC(C)C)cc1 7.08 µM
Cn1nc(C(=O)NC2CCCCC2)c2ccccc2c1=O 7.94 µM
COc1cc(NC(=S)Nc2ccc(S(=O)(=O)N3CCOCC3)cc2)cc(OC)c1OC 15.8 µM
CN(C(=O)CC(NC(=O)c1ccccc1)(c1ccccc1)c1ccccc1)c1ccccc1 15.8 µM

AC50, inactive:
O=C(c1cccc(F)c1)N1CCC2(CCN(Cc3ccccc3)CC2)CC1
CN[C@@H]1[C@H](O[C@H]2[C@@H](O[C@@H]3[C@@H](O)[C@@H](O)[C@@H](N=C(N)N)[C@@H](O)[C@@H]3N=C(N)N)O[C@@H](C)[C@]2(O)CO)O[C@H](CO)[C@@H](O)[C@@H]1O
O=C(c1ccccc1)c1ccc2n1CC[C@H]2C(=O)O
Cc1ccc(Cn2ccc(NC(=O)c3cc4nc(-c5ccco5)cc(C(F)(F)F)n4n3)n2)cc1
COc1ccccc1CN1CCC2(CC1)CCN(C(C)=O)CC2
c1ccc(CN(CC2=NCCN2)c2ccccc2)cc1
COc1ncc2nc(-c3cc(F)cc(F)c3)c(=O)n(C[C@H]3CCCO3)c2n1
Cc1cc(C)cc(C(=O)N(C)[C@H](Cc2ccc(-c3ccccc3)cc2)C(=O)N[C@@H](Cc2c[nH]c3ccccc23)C(=O)O)c1
OC(CN1CCCCC1)CN1CCCCC1
COc1ccc(Oc2ncc3nc(-c4cccs4)c(=O)n(-c4ccccc4)c3n2)cc1
OCCN1CCN(C(=S)c2ccc(Br)cc2)CC1
O=C(c1c[nH]c(=O)n(-c2ccccc2)c1=O)N1CCc2ccccc21
CC(C)(C)NC[C@H](O)COc1cccc2[nH]c(=O)[nH]c12
Cc1cc(C)c[n+](CC(=O)c2cc3ccccc3oc2=O)c1
Cc1cccc(N(CC(=O)N2CCOCC2)S(C)(=O)=O)c1
COc1ncc2nc(-c3ccc(F)cc3)c(=O)n(Cc3ccc(F)cc3)c2n1
COC(=O)C1CC1C(NC(=O)[C@@H]1CCCN1)c1ccccc1 (stereo not given in full)
O=C1c2ccccc2C(=O)C1c1ccccc1
CCNc1ncc2nc(-c3cc(F)cc(F)c3)c(=O)n(Cc3cccs3)c2n1
Cc1cccc(CCNc2nc3ccccc3n3nnnc23)c1
NS(=O)(=O)Cc1noc2ccccc12
N#CC(c1ccccn1)(c1ncc(C(F)(F)F)cc1Cl)N1CCOCC1 (stereo not given)
CCC(C)(C)N=C(NC#N)Nc1cccnc1
C#CCCCC(=O)Nc1ccccc1
CCSC(=N)N
CCc1ccc(C(=O)COC(=O)C(Cc2ccccc2)NC(=O)C2CCC(C)CC2)cc1 (stereo not given)
CCn1nc(C(=O)Nc2ccccc2C)c(Cl)c1Cl
Cc1cc(N)c2ccccc2[n+]1CCCCCCCCCC[n+]1c(C)cc(N)c2ccccc21
COc1ccc(/C=C(/C#N)C(=O)Nc2cc(C)ccc2C)cc1C(=O)O
CC[n+]1c(P(=O)([O-])c2ccccc2)[nH]c2ccccc21
Cc1c(N(C)C)c(=O)n(-c2ccccc2)n1C
CC(C)(C)NC(=O)CSc1nnc(Cc2ccc3c(c2)OCO3)n1C1CCCCC1
CC(C)(C)NC(=O)CN(Cc1cccs1)C(=O)CCC(=O)Nc1nccs1
Cc1cc(C)c2c(N=NN(C)C)[nH]nc2n1
CC(=O)Nc1ccc(S(=O)(=O)N2CCC(N(C)CCC(C)C)CC2)cc1
O=C(CSc1nnc(-c2ccc(Cl)cc2Cl)n1C1CCCCC1)NC1CCS(=O)(=O)C1 (stereo not given)
COC(=O)[C@@H]1C[C@H]1[C@@H](NC(=O)c1cccnc1)c1ccccc1
CS(=O)(=O)N1CCC[C@@]2(CCN(C(=O)Nc3ccccc3)C2)C1
CCCCc1nc(SCC(=O)Nc2ncccn2)n[nH]1
Cc1cc(C)n2nc(SCC(=O)N/N=C/c3ccccc3F)nc2n1
CCNc1ncc2nc(-c3ccc(F)cc3)c(=O)n(C[C@H]3CCCO3)c2n1
CCOC(=O)c1[nH]c2cc3c(cc2c1NC(=O)CN1CCC2(CC1)OCCO2)OCO3
CC(C)(C)C(=O)N1CCC(O)(CS(=O)(=O)Cc2ccc(Cl)cc2)CC1
Cc1cc(-c2ccccc2)nnc1NCCN1CCOCC1
CCCCc1cc2ccccc2c(OCCN(C)C)n1
CCOc1ccc(N(CC(=O)NCc2ccc(OC)cc2)S(=O)(=O)c2c(C)noc2C)cc1

activity, negative = inhibition, inactive:
O=C1O[C@@H]([C@H](O)[C@H](O)[C@H](O)CO)[C@@H](O)[C@@H]1O -8.59% [at 11.4 µM]
CCc1cc2c(nc1CC)CCN(CC/C(C)=N/OCC[C@@H]1C=C[C@H](OC(C)=O)[C@H](COC(C)=O)O1)C2 -1.15% [at 11.4 µM]
CC(C)=CCC/C(C)=C/CO/N=C1/[C@H]2O[C@@H]2[C@@H](O)[C@H]2[C@H]1CCn1c(=O)n(Cc3cc4c(cc3Cl)OCO4)c(=O)n12 -2.9% [at 11.4 µM]
C[N+]1(CCC[N+]2(C)C[C@H]3[C@H](C2)[C@H]2C=C[C@@H]3CC2)CCOCC1 (stereo not given in full) -9.72% [at 11.4 µM]
CN(Cc1ccco1)c1nc(-c2ccc3c(c2)OCO3)nc2ccccc12 -18.1% [at 2.29 µM]
CO[C@H]1COC(=O)CCC[C@H](C)[C@@H](OC)COC(=O)C/C=C\[C@@H]1C 14.4% [at 11.4 µM]
C=CC[C@@H]1C=C[C@@H](O/N=C\C[C@@H]2C=C[C@H](OC(C)=O)[C@H](COC(C)=O)O2)[C@@H](CO)O1 -4.4% [at 11.4 µM]
COc1ccc(CNc2cc(-c3cccnc3)ncn2)c(OC)c1 17.1% [at 2.29 µM]
CCCNC(=O)OC[C@@H]1O[C@H](CCO/N=C\C[C@H]2C=C[C@H](OC(C)=O)[C@@H](COC(C)=O)O2)C=C[C@@H]1Oc1ccc(OC)cc1 -11.7% [at 11.4 µM]
CCCCN(c1ccccc1)c1ncnc2c1cnn2C 1.33% [at 11.4 µM]
CN1CCN(CC(=O)N2c3ccccc3Sc3cc4ccccc4cc32)CC1 5.77% [at 11.4 µM]
N=C(N)SCCSC(=N)N -1.93% [at 11.4 µM]
CN1CCN(c2ncnc3ccc(-c4ccccc4C#N)cc23)CC1 2.98% [at 2.29 µM]
CN(CC(=O)O)CC(=O)O -7.68% [at 11.4 µM]
COCCNc1nc(-c2cccc(OC)c2)nc2ccccc12 -26.4% [at 2.29 µM]
CO[C@H]1COC(=O)CCC[C@@H](C)[C@H](OC)COC(=O)[C@@H](C)NC(=O)C/C=C\[C@@H]1C -11.7% [at 11.4 µM]
CN(Cc1ccco1)c1ccnc(-c2ccoc2)n1 27.8% [at 2.29 µM]
Cc1cccc(C)c1NC(=O)Nc1ccc(S(N)(=O)=O)cc1 -4.33% [at 11.4 µM]
Cc1ncc(COP(=O)(O)O)c(C)c1O 5.34% [at 11.4 µM]
